# Measurements reported in ChEMBL document CHEMBL1961873, “Compounds: GSK PKIS; Assays: Nanosyn kinase panel” (2012).
# How the values were obtained:
# [1] = biological target: Sphingosine kinase 1 (Homo sapiens) (UniProt Q9NYA1); conditions: at 1 µM;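 note: mean SPHK1 inhibition value reported from the GSK PKIS kinase panel screen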
# [2] = biological target: T1, Sphingosine kinase 2 (Homo sapiens) (UniProt Q9NRA0); conditions: at 0.1 µM
# T1 sequence (whole entry): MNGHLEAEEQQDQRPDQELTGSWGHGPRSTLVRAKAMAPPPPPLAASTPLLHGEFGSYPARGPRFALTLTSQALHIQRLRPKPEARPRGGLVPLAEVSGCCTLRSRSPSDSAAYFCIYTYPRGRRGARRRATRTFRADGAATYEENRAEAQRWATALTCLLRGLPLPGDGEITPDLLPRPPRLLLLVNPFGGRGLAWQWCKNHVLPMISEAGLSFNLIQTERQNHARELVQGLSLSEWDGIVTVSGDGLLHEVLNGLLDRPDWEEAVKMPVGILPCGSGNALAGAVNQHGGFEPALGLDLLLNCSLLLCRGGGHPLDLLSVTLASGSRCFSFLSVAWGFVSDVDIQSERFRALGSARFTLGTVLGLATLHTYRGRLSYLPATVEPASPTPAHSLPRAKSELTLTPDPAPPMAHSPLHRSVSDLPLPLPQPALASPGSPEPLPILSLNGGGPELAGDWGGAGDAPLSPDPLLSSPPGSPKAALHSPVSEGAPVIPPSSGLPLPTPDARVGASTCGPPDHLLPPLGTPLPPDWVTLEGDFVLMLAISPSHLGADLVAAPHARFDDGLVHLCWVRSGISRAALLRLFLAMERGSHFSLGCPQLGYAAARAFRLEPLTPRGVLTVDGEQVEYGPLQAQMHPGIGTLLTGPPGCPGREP
# [3] = biological target: T1, Sphingosine kinase 2 (Homo sapiens); conditions: at 1 µM
# [4] = biological target: Casein kinase II subunit alpha (Homo sapiens) (UniProt P68400); conditions: at 0.1 µM
# Sequence of Casein kinase II subunit alpha (Homo sapiens) (P68400 whole entry, looked up): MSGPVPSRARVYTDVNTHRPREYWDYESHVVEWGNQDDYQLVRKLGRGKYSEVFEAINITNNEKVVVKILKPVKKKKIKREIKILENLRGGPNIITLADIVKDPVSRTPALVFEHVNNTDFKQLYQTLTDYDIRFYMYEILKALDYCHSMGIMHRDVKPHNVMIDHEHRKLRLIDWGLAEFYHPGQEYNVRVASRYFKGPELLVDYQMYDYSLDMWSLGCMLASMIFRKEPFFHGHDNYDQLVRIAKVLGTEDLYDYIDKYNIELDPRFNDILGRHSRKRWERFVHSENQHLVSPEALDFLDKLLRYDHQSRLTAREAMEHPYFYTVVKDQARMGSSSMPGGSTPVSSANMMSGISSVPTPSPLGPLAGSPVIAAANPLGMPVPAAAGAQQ
# [5] = biological target: Casein kinase II subunit alpha (Homo sapiens) (UniProt P68400); conditions: at 1 µM
# [6] = biological target: T2, Inhibitor of nuclear factor kappa-B kinase subunit alpha (Homo sapiens) (UniProt O15111); conditions: at 0.1 µM
# T2 sequence (whole entry): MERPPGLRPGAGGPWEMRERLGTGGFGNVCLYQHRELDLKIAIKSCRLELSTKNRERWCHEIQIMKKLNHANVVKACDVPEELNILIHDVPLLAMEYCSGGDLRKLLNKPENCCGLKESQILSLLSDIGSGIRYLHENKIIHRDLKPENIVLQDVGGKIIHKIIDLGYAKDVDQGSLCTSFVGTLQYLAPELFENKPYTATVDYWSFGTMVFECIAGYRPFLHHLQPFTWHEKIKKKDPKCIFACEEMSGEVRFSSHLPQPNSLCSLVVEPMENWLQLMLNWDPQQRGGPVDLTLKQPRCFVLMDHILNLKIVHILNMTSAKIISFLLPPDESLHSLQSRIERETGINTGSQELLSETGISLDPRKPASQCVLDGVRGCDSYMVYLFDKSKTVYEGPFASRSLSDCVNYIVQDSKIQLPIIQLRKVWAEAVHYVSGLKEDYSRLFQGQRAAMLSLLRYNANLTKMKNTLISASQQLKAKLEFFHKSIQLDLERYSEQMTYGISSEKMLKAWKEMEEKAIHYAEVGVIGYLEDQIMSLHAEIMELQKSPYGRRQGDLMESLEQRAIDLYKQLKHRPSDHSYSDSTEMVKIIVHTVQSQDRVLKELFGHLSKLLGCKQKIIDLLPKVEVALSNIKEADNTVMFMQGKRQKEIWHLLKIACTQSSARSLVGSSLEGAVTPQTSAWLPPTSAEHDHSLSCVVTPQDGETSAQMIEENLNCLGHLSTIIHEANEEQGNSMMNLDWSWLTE
# [7] = biological target: T2, Inhibitor of nuclear factor kappa-B kinase subunit alpha (Homo sapiens); conditions: at 1 µM
# [8] = biological target: T3, Inhibitor of nuclear factor kappa-B kinase subunit beta (Homo sapiens) (UniProt O14920); conditions: at 0.1 µM
# T3 sequence (whole entry): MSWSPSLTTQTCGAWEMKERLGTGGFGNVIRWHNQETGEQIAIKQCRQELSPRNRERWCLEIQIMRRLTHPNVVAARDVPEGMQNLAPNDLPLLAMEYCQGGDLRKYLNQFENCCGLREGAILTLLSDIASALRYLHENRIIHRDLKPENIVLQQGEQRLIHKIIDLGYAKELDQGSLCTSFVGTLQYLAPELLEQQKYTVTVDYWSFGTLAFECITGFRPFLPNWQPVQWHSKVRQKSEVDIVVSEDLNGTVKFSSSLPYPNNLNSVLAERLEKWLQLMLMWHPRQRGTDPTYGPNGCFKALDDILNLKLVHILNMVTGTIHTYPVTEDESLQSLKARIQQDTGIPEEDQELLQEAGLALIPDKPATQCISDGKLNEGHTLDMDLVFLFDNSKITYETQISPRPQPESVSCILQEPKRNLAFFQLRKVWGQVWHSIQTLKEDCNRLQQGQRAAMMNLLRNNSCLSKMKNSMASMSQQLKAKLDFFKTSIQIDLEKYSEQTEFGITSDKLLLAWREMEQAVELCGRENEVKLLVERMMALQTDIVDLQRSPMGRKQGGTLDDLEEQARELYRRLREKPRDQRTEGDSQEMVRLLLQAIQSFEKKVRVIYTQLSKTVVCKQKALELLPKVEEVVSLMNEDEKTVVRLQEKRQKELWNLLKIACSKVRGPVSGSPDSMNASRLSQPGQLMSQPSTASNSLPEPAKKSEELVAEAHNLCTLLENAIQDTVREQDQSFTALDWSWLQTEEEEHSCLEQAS
# [9] = biological target: T3, Inhibitor of nuclear factor kappa-B kinase subunit beta (Homo sapiens); conditions: at 1 µM
# [10] = biological target: T4, Inhibitor of nuclear factor kappa-B kinase subunit epsilon (Homo sapiens) (UniProt Q14164); conditions: at 0.1 µM
# T4 sequence (whole entry): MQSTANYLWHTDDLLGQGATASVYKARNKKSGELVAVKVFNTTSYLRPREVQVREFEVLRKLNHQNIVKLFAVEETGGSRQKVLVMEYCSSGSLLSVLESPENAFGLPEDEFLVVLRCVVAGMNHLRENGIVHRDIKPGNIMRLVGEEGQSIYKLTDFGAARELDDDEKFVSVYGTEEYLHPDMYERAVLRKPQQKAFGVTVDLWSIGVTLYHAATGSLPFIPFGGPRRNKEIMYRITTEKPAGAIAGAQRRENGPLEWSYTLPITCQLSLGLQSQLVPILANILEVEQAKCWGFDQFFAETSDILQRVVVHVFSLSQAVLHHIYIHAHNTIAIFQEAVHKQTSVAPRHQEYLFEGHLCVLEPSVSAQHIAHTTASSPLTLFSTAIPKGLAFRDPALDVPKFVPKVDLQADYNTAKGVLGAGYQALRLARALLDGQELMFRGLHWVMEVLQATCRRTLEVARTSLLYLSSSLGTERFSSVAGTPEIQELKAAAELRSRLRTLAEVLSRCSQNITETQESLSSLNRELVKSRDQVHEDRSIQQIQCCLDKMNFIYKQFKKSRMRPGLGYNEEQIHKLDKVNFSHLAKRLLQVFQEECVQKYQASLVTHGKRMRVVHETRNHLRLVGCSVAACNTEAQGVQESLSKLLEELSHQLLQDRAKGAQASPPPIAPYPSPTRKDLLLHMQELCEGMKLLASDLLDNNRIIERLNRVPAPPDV
# [11] = biological target: T4, Inhibitor of nuclear factor kappa-B kinase subunit epsilon (Homo sapiens); conditions: at 1 µM
# [12] = biological target: T5, Serine/threonine-protein kinase Nek1 (Homo sapiens) (UniProt Q96PY6); conditions: at 0.1 µM
# T5 sequence (whole entry): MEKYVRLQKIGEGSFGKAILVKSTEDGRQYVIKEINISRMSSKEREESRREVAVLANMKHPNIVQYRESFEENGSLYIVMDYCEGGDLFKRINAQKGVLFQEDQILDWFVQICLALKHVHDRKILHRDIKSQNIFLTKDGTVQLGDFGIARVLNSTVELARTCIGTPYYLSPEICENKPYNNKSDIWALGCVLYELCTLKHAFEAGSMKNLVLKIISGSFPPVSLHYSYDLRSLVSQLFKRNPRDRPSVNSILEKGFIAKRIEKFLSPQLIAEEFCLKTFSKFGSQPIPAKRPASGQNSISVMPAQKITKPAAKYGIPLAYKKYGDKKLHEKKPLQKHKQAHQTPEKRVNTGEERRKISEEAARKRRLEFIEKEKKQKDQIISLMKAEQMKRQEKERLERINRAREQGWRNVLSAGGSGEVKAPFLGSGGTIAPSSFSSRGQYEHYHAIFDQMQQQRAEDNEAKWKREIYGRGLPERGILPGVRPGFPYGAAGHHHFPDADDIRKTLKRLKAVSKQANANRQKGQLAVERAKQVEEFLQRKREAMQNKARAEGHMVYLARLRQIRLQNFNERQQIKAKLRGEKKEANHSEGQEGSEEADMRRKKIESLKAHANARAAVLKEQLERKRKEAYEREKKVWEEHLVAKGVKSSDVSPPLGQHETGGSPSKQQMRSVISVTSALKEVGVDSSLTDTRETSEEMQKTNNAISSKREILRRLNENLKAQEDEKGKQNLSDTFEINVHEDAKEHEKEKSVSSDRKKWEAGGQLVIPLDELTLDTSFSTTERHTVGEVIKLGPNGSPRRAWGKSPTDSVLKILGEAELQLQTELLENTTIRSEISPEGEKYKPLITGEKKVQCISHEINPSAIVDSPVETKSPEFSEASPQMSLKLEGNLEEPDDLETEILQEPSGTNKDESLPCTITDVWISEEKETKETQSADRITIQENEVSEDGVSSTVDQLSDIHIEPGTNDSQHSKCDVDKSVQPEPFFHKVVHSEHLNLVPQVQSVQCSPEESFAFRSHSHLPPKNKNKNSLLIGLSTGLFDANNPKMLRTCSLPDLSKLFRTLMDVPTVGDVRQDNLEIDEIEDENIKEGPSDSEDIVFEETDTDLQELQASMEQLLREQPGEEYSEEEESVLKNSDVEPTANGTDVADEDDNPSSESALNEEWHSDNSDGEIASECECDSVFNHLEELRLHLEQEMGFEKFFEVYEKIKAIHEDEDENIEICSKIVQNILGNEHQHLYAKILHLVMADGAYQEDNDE
# [13] = biological target: T5, Serine/threonine-protein kinase Nek1 (Homo sapiens); conditions: at 1 µM
# [14] = biological target: T6, Serine/threonine-protein kinase Nek2 (Homo sapiens) (UniProt P51955); conditions: at 0.1 µM
# T6 sequence (whole entry): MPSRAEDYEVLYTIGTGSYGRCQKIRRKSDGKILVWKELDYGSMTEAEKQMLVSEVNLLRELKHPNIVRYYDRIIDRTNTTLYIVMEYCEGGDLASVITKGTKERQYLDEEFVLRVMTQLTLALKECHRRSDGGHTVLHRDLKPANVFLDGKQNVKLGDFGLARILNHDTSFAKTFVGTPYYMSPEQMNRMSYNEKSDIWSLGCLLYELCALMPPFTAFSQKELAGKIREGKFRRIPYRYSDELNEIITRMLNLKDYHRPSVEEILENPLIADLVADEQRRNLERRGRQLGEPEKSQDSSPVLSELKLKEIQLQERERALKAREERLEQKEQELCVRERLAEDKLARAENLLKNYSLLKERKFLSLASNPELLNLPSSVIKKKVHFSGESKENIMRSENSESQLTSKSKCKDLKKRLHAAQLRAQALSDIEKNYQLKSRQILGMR
# [15] = biological target: T6, Serine/threonine-protein kinase Nek2 (Homo sapiens); conditions: at 1 µM
# [16] = biological target: Serine/threonine-protein kinase Nek6 (Homo sapiens) (UniProt Q9HC98); conditions: at 0.1 µM
# Sequence of Serine/threonine-protein kinase Nek6 (Homo sapiens) (Q9HC98 whole entry): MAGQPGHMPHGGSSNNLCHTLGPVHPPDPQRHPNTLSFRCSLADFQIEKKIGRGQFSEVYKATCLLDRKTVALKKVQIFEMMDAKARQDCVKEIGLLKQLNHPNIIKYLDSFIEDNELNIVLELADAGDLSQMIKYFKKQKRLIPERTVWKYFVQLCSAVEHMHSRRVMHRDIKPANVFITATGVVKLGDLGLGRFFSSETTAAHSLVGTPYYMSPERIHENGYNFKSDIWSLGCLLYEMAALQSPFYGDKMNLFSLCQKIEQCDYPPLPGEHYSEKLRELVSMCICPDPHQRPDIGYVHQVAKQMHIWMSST
# [17] = biological target: Serine/threonine-protein kinase Nek6 (Homo sapiens) (UniProt Q9HC98); conditions: at 1 µM
# [18] = biological target: Serine/threonine-protein kinase Nek7 (Homo sapiens) (UniProt Q8TDX7); conditions: at 0.1 µM
# Sequence of Serine/threonine-protein kinase Nek7 (Homo sapiens) (Q8TDX7 whole entry, looked up): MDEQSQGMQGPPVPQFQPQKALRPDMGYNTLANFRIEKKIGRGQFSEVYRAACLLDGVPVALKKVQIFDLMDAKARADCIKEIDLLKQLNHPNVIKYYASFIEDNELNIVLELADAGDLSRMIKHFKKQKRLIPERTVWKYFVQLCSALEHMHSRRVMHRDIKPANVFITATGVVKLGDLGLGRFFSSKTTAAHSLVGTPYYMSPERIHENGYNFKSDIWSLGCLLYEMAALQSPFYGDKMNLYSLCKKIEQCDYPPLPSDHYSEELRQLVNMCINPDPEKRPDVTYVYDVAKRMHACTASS
# [19] = biological target: Serine/threonine-protein kinase Nek7 (Homo sapiens) (UniProt Q8TDX7); conditions: at 1 µM
# [20] = biological target: T7, Serine/threonine-protein kinase Nek9 (Homo sapiens) (UniProt Q8TD19); conditions: at 0.1 µM;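 note: reported value is the mean percent inhibition of NEK9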
# T7 sequence (whole entry): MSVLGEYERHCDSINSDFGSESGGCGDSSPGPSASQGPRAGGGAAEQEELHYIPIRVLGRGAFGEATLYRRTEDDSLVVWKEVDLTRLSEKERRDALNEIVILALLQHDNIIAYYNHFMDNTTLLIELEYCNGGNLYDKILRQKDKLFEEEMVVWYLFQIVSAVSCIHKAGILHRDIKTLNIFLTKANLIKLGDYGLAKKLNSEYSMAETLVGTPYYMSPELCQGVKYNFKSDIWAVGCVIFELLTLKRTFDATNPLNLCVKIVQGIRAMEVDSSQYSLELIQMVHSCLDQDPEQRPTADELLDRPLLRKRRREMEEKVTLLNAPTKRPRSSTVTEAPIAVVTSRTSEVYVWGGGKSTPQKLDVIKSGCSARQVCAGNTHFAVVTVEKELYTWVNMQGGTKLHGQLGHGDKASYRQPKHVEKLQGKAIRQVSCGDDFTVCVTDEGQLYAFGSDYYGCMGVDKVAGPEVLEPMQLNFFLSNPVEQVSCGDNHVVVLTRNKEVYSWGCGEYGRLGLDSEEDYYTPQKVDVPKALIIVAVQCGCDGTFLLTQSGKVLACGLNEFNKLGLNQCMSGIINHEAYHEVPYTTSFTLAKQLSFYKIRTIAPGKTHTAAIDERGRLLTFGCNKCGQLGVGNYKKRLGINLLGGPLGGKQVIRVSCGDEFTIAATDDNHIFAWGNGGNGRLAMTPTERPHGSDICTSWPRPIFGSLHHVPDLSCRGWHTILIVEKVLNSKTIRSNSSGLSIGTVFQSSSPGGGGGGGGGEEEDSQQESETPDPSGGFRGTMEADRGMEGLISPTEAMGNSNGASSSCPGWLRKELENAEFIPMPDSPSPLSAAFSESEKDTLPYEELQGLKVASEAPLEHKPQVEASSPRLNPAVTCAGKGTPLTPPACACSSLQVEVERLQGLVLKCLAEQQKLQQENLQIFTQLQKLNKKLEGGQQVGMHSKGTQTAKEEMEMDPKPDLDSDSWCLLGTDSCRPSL
# Sequence of Sphingosine kinase 1 (Homo sapiens) (Q9NYA1 whole entry): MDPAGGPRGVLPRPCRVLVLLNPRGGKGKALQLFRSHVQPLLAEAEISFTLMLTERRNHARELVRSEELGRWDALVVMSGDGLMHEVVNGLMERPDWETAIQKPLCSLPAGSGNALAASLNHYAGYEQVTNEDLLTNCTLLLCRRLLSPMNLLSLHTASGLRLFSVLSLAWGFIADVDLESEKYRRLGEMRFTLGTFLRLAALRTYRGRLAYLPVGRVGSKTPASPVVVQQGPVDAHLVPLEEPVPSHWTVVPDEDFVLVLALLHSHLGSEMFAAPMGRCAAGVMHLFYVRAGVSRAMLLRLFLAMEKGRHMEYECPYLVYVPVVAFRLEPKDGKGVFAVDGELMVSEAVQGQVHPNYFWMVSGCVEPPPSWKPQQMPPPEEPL
smiles,measurement,setting,value
CCS(=O)(=O)c1ccc(OC)c(Nc2nccc(N(C)c3ccc4c(C)n[nH]c4c3)n2)c1,inhibition,[1],-1.1%
same,inhibition,[2],-0.07%
same,inhibition,[3],-0.93%
same,inhibition,[4],13.8%
same,inhibition,[5],7.45%
same,inhibition,[6],12%
same,inhibition,[7],6.37%
same,inhibition,[8],8.64%
same,inhibition,[9],7.82%
same,inhibition,[10],7.85%
same,inhibition,[11],6.37%
same,inhibition,[12],2.52%
same,inhibition,[13],2.74%
same,inhibition,[14],5.67%
same,inhibition,[15],3.85%
same,inhibition,[16],2.07%
same,inhibition,[17],0.72%
same,inhibition,[18],2.57%
same,inhibition,[19],5.28%
same,inhibition,[20],3.29%
